For 24 molecules, outcome and AC50 results are on record in PubChem BioAssay (EPA / NIEHS).

A short description of test [1]: CCTE_Padilla_ZF_Score.General: CCTE's 144 Hour Post-fertilization zebrafish Assay Score for General Malformation, Padilla Lab (AID 2284411). The procedure, abridged:
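Wild-type zebrafish embryos were plated singly at 6-8 hpf in 10% Hanks' and exposed in sealed wells at 26C until rinsed on 5 dpf. At 6 dpf two blinded assessors scored mortality, hatching and malformations by stereomicroscopy; gain-of-signal versus DMSO.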

Test [2] can be described thus: CCTE_Padilla_ZF_Score.Tail: CCTE's 144 Hour Post-fertilization zebrafish Assay Score for Tail Malformation, Padilla Lab (AID 2284414). The procedure, abridged: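 Wild-type zebrafish embryos, one per well in 200 uL 10% Hanks', dosed at 6-8 hpf, sealed, and kept at 26 C on a 14:10 h light cycle. Chemical was rinsed out at 5 dpf. Blinded brightfield scoring of tail defects followed at 6 dpf.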

Test [3] is described as follows: CCTE_Padilla_ZF_Score.Blood_pooling: CCTE's 144 Hour Post-fertilization zebrafish Assay Score for Blood Pooling, Padilla Lab (AID 2284415). The procedure, abridged: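 Wild-type outbred zebrafish embryos, one per well in 10% Hanks', exposed from 6–8 hpf in sealed plates at 26C on 14:10 h light:dark, rinsed at 5 dpf. Blinded stereomicroscope scoring of blood pooling at 6 dpf; gain-of-signal versus DMSO.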

The nature of test [4]: CCTE_Padilla_ZF_Score.Any: CCTE's 144 Hour Post-fertilization zebrafish Assay Score for Any Mortality or Malformation, Padilla Lab (AID 2284416). In short, it runs like this: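 Wild-type zebrafish embryos with chorions, one per well in 10% Hanks' from 6–8 hpf, dosed in sealed plates at 26 C, 14:10 h light:dark; rinsed at 5 dpf; blinded scoring at 6 dpf for death or malformation, versus DMSO.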

A further test deals with TTR (gene 7276). Description: CCTE_GLTED_hTTR_0.125uM: CCTE's human Transthyretin (hTTR) Inhibition Assay, with 0.125uM TTR, Great Lakes Toxicology and Ecology Division (GLTED) Lab (AID 2284431).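 Also: hits lower the fluorescence signal relative to DMSO baseline.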 In short, it runs like this:
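Cell-free displacement of ANSA probe from 0.125uM TTR after 2 h incubation with chemical. Fluorescence read at 380 nm excitation/475 nm emission; loss of signal relative to DMSO indicates T4-site displacement.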

The structures appear in SMILES notation. Activity calls are given as the source filed them. The calls were made as follows: active = hit-call score of the fitted dose curve at least 0.9, where 1 is the maximum; inactive = score below 0.9.

`FC1(F)C=CC(F)(F)C1(F)F`: the molecule was called inactive in test [1], in test [2], in test [3] and in test [4].
Consider `O=C1OC(=O)C(F)(F)C1(F)F`, for which the result in test [1], in test [2], in test [3] and in test [4] was inactive.
Consider `C=CC(C)(CCC=C(C)C)OC(C)=O` (stereo not given), for which the molecule was called inactive in test [1].
On to `O=CC(F)(F)C(F)(F)C(F)(F)F`, for which the half-maximal activity concentration (AC50) in test [1] is 79.6 µM (active). For the same molecule, the outcome in test [2], in test [3] and in test [4] was inactive.
`O=C(O)C(F)(F)OC(F)(F)C(F)(F)OC(F)(F)C(F)(F)OC(F)(F)C(F)(F)C(F)(F)C(F)(F)F`: the concentration at half-maximal activity (AC50) in test [1] is 2.18 µM (active); in test [4], 2.9 µM (active). Also, the result in test [2] and in test [3] was inactive.
Regarding `FC(F)(F)C1(F)C(F)(F)C(F)(F)C(F)(F)C(F)(C(F)(F)F)C1(F)F` (stereo not given), the molecule was classed as inactive in test [1], in test [2], in test [3] and in test [4].
On to `O=P(O)(O)CCC(F)(F)C(F)(F)C(F)(F)C(F)(F)C(F)(F)C(F)(F)C(F)(F)C(F)(F)F`, for which the AC50 in test [1] is 1.78 µM (active); in test [4] it was 2.32 µM (active). The result in test [2] and in test [3] was inactive.
`C=CC(F)(F)C(F)(F)C(F)(F)C(F)(F)F`: the molecule was classed as inactive in test [1], in test [2], in test [3] and in test [4].
On to `O=CC(F)(F)C(F)(F)C(F)(F)C(F)F`, for which the molecule was called inactive in test [1], in test [2], in test [3] and in test [4].
On to `COC(=O)C(F)(F)C(F)(F)C(F)(F)C(F)(F)C(F)(F)F`, for which the molecule was called inactive in test [1], in test [2], in test [3] and in test [4].
As for `CN(CCO)S(=O)(=O)C(F)(F)C(F)(F)C(F)(F)C(F)(F)C(F)(F)C(F)(F)C(F)(F)C(F)(F)F`, the molecule was called inactive in test [1], in test [2] and in test [3]. Also, the AC50 in test [4] is 9.78 µM (active).
For `CC(C)(c1ccc(Oc2ccc(N)cc2)cc1)c1ccc(Oc2ccc(N)cc2)cc1`, the molecule was classed as inactive in test [1].
On to `O=C1c2ccc(O)c(O)c2C(=O)c2c(O)ccc(O)c21`, for which the outcome in test [1] was inactive.
Regarding `O=P(O)(O)CCC(F)(F)C(F)(F)C(F)(F)C(F)(F)C(F)(F)C(F)(F)F`, the molecule was classed as inactive in test [1], in test [2] and in test [3]. In addition, the half-maximal activity concentration (AC50) in test [4] was 25.6 µM (active).
Consider `O=C(O)CCC(F)(F)C(F)(F)C(F)(F)C(F)(F)C(F)(F)F`, for which the AC50 was 10.7 µM (active) in test [1] and 10 µM (active) in test [4]. Moreover, the result in test [2] and in test [3] was inactive.
`C=CC(=O)OCCC(F)(F)C(F)(F)C(F)(F)C(F)(F)C(F)(F)C(F)(F)C(F)(F)C(F)(F)F`: the result in test [1], in test [2], in test [3] and in test [4] was inactive.
Take `FC(F)(F)C1(F)C(F)(F)C(F)(F)C(F)(F)C1(F)F`: the molecule was classed as inactive in test [1], in test [2], in test [3] and in test [4].
Regarding `OCC(F)(F)C(F)(F)C(F)(F)C(F)(F)C(F)(F)C(F)(F)C(F)(F)C(F)(F)C(F)(F)C(F)(F)C(F)(F)F`, the outcome in test [1], in test [2], in test [3] and in test [4] was inactive.
On to `CCCCCCCCCCCCCCCCCC[N+](C)(C)Cc1ccccc1`, for which the molecule was classed as inactive in test [1].
`COC1=CC(=O)C[C@@H](C)[C@]12Oc1c(Cl)c(OC)cc(OC)c1C2=O`: the molecule was classed as inactive in test [1].
On the same count and under the same terms, the entry for `OCCN1CN(CCO)CN(CCO)C1` is “inactive”.
Regarding `O=C(F)C(F)(F)C(F)(F)C(F)(F)C(=O)F`, the outcome in test [1], in test [2], in test [3] and in test [4] was inactive.
With `COc1cc([N+](=O)[O-])ccc1N`, in the test with TTR (gene 7276), the concentration at half-maximal activity (AC50) was 14.9 µM (active).
For the molecule `FC(F)=C(F)C(F)(F)C(F)(F)C(F)(F)C(F)F`, the molecule was called inactive in test [1], in test [2], in test [3] and in test [4].

Broadly, the AC50 is the midpoint of the concentration-response curve, whichever way the signal moves.
